From PubChem BioAssay
For part of these data: Entries with a potency or affinity are not part of this list. Active and inactive are the calls of the source. Unless noted, the rule behind the calls is not given here.

Columns and labels:
[1] = antimalarial activity against Dd2 strain (AID 2302;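 active = growth inhibition above 50% at the single 2 µM test dose, taken to imply half-maximal potency below 2 µM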;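 note: 0% = DMSO untreated growth and 100% = chloroquine plus artemisinin killed control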); details: P. falciparum Dd2 in RBCs, LDH growth readout, 72 h; at 2 µM; active compounds read high
[2] = HepG2 cytotoxicity, primary screen, cytotoxicity control for P. falciparum antimalarial project, cell-based, ATP luminescence (AID 2303;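 active = inhibition above 50%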;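 note: 0% = DMSO wells and 100% = digitonin-killed cells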); details: HepG2 viability, 24-48 h, at 10 µM, active compounds read high
[3] = biological target: L-lactate dehydrogenase (Plasmodium falciparum (isolate CDC / Honduras)) (UniProt Q27743); assay: PfLDH activity inhibition – cell lysate, 3D7 strain, counter-screen for P. falciparum growth inhibition project (AID 2304);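 note: 0% = vehicle and 100% = reference inhibitor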; details: P. falciparum 3D7 crude extract, LDH APAD/NBT absorbance; at 2 µM; active compounds read high
Chain of L-lactate dehydrogenase (Plasmodium falciparum (isolate CDC / Honduras)) (Q27743 whole entry, looked up): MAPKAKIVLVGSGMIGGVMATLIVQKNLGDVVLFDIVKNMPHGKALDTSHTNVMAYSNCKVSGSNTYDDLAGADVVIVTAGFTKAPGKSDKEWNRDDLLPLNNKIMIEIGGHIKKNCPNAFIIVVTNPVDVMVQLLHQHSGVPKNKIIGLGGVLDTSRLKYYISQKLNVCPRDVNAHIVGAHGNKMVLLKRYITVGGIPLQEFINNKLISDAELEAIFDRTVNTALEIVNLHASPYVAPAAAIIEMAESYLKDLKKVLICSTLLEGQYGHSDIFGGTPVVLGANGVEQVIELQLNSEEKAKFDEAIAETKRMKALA

[4] = inhibition of 3D7 malaria parasite growth – strain 3D7 (AID 2306);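 note: 0% = DMSO wells and 100% = chloroquine plus artemisinin control wells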; details: P. falciparum 3D7 erythrocytic growth, LDH absorbance, 72 h; at 2 µM; active compounds read high
[5] = biological target: Calcium-dependent protein kinase 1 (Plasmodium falciparum (isolate 3D7)) (UniProt P62344); assay: PfCDPK1 kinase inhibitors, biochemical, TCAMS library (AID 1159585; cut-off not given, nearly all actives have IC50 up to about 0.98 µM;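 note: inhibitors leave more ATP so luminescence rises with inhibition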); details: recombinant PfCDPK1, Kinase-Glo ATP depletion luminescence
Chain of Calcium-dependent protein kinase 1 (Plasmodium falciparum (isolate 3D7)) (P62344 whole entry, looked up): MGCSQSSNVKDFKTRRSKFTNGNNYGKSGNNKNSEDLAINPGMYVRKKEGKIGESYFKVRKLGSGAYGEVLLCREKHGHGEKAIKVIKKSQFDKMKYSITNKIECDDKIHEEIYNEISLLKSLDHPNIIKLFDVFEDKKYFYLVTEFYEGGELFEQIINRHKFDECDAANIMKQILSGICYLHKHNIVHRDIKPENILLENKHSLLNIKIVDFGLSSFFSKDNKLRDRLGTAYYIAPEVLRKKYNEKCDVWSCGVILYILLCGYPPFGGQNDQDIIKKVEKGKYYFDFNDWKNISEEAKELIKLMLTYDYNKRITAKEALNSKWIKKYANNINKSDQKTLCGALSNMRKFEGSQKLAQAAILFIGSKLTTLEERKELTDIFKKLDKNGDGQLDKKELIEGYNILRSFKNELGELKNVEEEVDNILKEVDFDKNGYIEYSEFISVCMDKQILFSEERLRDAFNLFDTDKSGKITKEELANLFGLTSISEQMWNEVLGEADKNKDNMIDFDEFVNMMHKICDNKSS

[6] = biological target: Plasmodium falciparum protein kinase 6 (PK6, PF3D7_1337100) (UniProt Q8IDW1); assay: PfPK6 kinase inhibitors, biochemical, TCAMS library (AID 1159586); details: recombinant PfPK6, Kinase-Glo ATP depletion luminescence
Chain of Plasmodium falciparum protein kinase 6 (PK6, PF3D7_1337100) (Q8IDW1 1-305): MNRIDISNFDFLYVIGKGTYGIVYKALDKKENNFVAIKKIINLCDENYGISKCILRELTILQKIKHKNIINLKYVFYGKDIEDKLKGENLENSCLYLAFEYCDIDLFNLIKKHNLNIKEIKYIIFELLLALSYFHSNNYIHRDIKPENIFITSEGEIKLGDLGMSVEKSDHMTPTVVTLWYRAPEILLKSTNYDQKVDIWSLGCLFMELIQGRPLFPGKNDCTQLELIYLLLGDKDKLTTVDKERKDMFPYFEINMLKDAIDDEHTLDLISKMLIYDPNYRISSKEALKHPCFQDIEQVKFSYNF

[7] = biological target: Protein kinase 7 (PK7), Plasmodium falciparum 3D7 (PF3D7_0213400) (UniProt Q7YTF7); assay: inhibition of Plasmodium PK7 catalytic activity – biochemical, TCAMS antimalarial set, Kinase-Glo luminescence (AID 1159587); details: recombinant PfPK7, Kinase-Glo ATP depletion luminescence
Chain of Protein kinase 7 (PK7), Plasmodium falciparum 3D7 (PF3D7_0213400) (Q7YTF7 1-343): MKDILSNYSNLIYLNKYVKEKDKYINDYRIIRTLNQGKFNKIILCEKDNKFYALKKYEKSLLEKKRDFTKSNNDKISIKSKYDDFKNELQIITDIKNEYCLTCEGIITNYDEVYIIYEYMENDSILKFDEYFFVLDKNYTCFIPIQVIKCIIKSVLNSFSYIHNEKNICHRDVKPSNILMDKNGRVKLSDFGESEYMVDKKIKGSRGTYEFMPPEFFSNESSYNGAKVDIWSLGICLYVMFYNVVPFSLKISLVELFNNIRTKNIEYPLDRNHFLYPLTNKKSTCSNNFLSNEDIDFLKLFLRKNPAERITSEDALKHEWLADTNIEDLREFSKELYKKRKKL

[8] = biological target: Calcium-dependent protein kinase 4 (Plasmodium falciparum (isolate 3D7)) (UniProt Q8IBS5); assay: PfCDPK4 kinase inhibitors, biochemical, TCAMS library (AID 1159588; cut-off not given, nearly all actives have IC50 up to about 0.91 µM); details: recombinant PfCDPK4, Kinase-Glo ATP depletion luminescence
Chain of Calcium-dependent protein kinase 4 (Plasmodium falciparum (isolate 3D7)) (Q8IBS5 whole entry, looked up): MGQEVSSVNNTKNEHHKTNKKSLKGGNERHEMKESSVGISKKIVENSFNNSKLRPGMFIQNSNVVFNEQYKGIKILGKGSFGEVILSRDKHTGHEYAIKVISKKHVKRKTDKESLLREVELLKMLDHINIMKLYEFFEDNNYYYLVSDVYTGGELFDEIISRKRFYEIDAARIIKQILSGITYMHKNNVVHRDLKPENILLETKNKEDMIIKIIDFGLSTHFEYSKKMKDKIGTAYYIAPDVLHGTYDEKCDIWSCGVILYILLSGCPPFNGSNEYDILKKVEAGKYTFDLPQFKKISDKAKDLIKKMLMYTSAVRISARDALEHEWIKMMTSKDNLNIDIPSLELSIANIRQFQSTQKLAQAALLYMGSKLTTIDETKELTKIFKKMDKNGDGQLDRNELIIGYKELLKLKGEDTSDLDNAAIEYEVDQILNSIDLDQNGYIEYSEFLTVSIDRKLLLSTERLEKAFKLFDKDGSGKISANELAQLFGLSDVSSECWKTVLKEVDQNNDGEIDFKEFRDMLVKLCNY

Cc1cc(C(=O)Nc2ccc3c(c2)CCN3C2CCN(Cc3ccc(F)cc3Cl)C2)no1 (configuration not stated)
inactive: inhibition [2] 7% | inhibition [3] 1% | outcome [5] | outcome [6] | outcome [7] | outcome [8]
active: growth inhibition [1] 96% | growth inhibition [4] 95%

CS(=O)(=O)NCCCNCc1ccc(-c2ccc(-c3nc4ccc(C(F)(F)F)cc4[nH]3)s2)cc1
inactive: inhibition [2] 21% | inhibition [3] -5% | outcome [5] | outcome [6] | outcome [7] | outcome [8]
active: growth inhibition [1] 73% | growth inhibition [4] 99%

CC(=NN=C(N)N)c1ccc2c(ccc3ccccc32)c1
active: growth inhibition [4] 100%
inactive: growth inhibition [1] 15% | inhibition [2] 47% | inhibition [3] 8% | outcome [5] | outcome [6] | outcome [7] | outcome [8]

CN(C)CCCOc1cccc(NC(=O)Nc2ccc(-c3ccccc3)cc2)c1
inactive: growth inhibition [1] 14% | inhibition [2] 9% | inhibition [3] -8% | outcome [5] | outcome [6] | outcome [7] | outcome [8]
active: growth inhibition [4] 91%

Clc1ccc(-c2ncc(-c3ccncc3)[nH]2)cc1Cl
active: growth inhibition [1] 63% | growth inhibition [4] 96%
inactive: inhibition [2] 1% | inhibition [3] -5% | outcome [5] | outcome [6] | outcome [7] | outcome [8]

CCCNC[C@@H](O)[C@H](Cc1ccccc1)NC(=O)c1cc(NCC)cc(N2CCCC2=O)c1
active: growth inhibition [1] 76% | growth inhibition [4] 100%
inactive: inhibition [2] -9% | inhibition [3] 1% | outcome [5] | outcome [6] | outcome [7] | outcome [8]

CN(C)CCCN1CCN(C(=O)c2cc3cc(-c4ccccc4)ccc3n2S(=O)(=O)c2ccccc2)CC1
inactive: inhibition [2] 32% | inhibition [3] 4% | outcome [5] | outcome [6] | outcome [7] | outcome [8]
active: growth inhibition [1] 94% | growth inhibition [4] 101%

CC(=O)Nc1ccc(C(=O)Nc2cccc(-c3cccc(-c4nc5ccccc5[nH]4)c3)c2)cn1
active: growth inhibition [1] 100% | growth inhibition [4] 101%
inactive: inhibition [2] 3% | inhibition [3] -2% | outcome [5] | outcome [6] | outcome [7] | outcome [8]

CS(=O)(=O)CCNCc1nc(-c2ccc3ncnc(Nc4ccc(OCc5ccccc5)c(Cl)c4)c3c2)cs1
inactive: inhibition [2] 13% | inhibition [3] 2% | outcome [5] | outcome [6] | outcome [7] | outcome [8]
active: growth inhibition [1] 55% | growth inhibition [4] 99%

Cc1cccc2[nH]c(-c3ccc(-c4ccc(CN5CCCCC5)cc4)cc3)nc12
inactive: inhibition [2] 27% | inhibition [3] -2% | outcome [5] | outcome [6] | outcome [7] | outcome [8]
active: growth inhibition [1] 99% | growth inhibition [4] 100%

CC1(C)CCC(C)(C)c2c1ccc(C1CCN(CCCCNC(=O)c3ccc(-c4ccc(C#N)cc4)cc3)CC1)c2O
active: growth inhibition [1] 85% | inhibition [2] 81% | growth inhibition [4] 100%
inactive: inhibition [3] 7% | outcome [5] | outcome [6] | outcome [7] | outcome [8]

CCN(CC)CCCC(C)Nc1c2ccccc2nc2ccc3ccccc3c12 (configuration not stated)
inactive: inhibition [2] 24% | inhibition [3] 1% | outcome [5] | outcome [6] | outcome [7] | outcome [8]
active: growth inhibition [1] 89% | growth inhibition [4] 100%

COc1cc(Cc2cnc(N)nc2N)cc(OCCNC(=O)OCc2ccccc2)c1OC
inactive: growth inhibition [1] -3% | inhibition [2] 6% | inhibition [3] 4% | outcome [5] | outcome [6] | outcome [7] | outcome [8]
active: growth inhibition [4] 93%

CN(C)CCNCc1ccc(-c2ccc(-c3nc4ccc(F)cc4[nH]3)cc2)cc1
inactive: inhibition [2] 8% | inhibition [3] -4% | outcome [5] | outcome [6] | outcome [7] | outcome [8]
active: growth inhibition [1] 99% | growth inhibition [4] 101%

COc1ccc(NC(=O)c2ccc(-c3ccc(-c4cccnc4)cc3)c(C)c2)cc1OCCN(C)C
inactive: inhibition [2] 24% | inhibition [3] 0% | outcome [5] | outcome [6] | outcome [7] | outcome [8]
active: growth inhibition [1] 73% | growth inhibition [4] 99%

COc1cccc(C2=CC(C)(C)Oc3cc(OCCN(C)C)ccc32)c1
inactive: inhibition [3] -4% | outcome [5] | outcome [6] | outcome [7] | outcome [8]
active: growth inhibition [1] 96% | inhibition [2] 57% | growth inhibition [4] 97%

O=C(Nc1cccc(-c2ccc(-c3nc4ccc(F)cc4[nH]3)s2)c1)c1ccncc1
inactive: growth inhibition [1] 29% | inhibition [3] -8% | outcome [5] | outcome [6] | outcome [7] | outcome [8]
active: inhibition [2] 74% | growth inhibition [4] 96%

CC(C)c1ccc(NC(=O)Nc2ccc(CCNCCCc3ccccc3)cc2)cc1
active: growth inhibition [1] 56% | growth inhibition [4] 101%
inactive: inhibition [2] 22% | inhibition [3] 1% | outcome [5] | outcome [6] | outcome [7] | outcome [8]

COC(=O)c1cccc(NC(=O)NC2CCN(c3ccnc(Nc4ccc(OC)cc4)n3)C2)c1 (configuration not stated)
inactive: inhibition [2] 1% | inhibition [3] -3% | outcome [5] | outcome [6] | outcome [7] | outcome [8]
active: growth inhibition [1] 65% | growth inhibition [4] 99%

Cc1cc(N[C@@H](Cc2ccccc2)C(=O)NC2CCCC2)nc(NCCCOC(C)C)n1
inactive: growth inhibition [1] 43% | inhibition [2] -4% | inhibition [3] -3% | outcome [5] | outcome [6] | outcome [7] | outcome [8]
active: growth inhibition [4] 92%

CCNc1cc(C(=O)N[C@@H](Cc2ccccc2)[C@H](O)CNC23CC4CC(CC(C4)C2)C3)cc(N2CCCCS2(=O)=O)c1
active: growth inhibition [1] 99% | growth inhibition [4] 98%
inactive: inhibition [2] 3% | inhibition [3] -2% | outcome [5] | outcome [6] | outcome [7] | outcome [8]

CCC(CC(C)C(=O)O)=C(c1ccccc1)c1ccccc1 (configuration not stated)
active: growth inhibition [4] 98%
inactive: growth inhibition [1] 1% | inhibition [2] 12% | inhibition [3] 5% | outcome [5] | outcome [6] | outcome [7] | outcome [8]

CN(C)c1ccc(-c2csc(C(=O)NCC3CCN(Cc4cccc(C(F)(F)F)c4)C3)c2)cc1 (configuration not stated)
inactive: inhibition [2] 15% | inhibition [3] -2% | outcome [5] | outcome [6] | outcome [7] | outcome [8]
active: growth inhibition [1] 58% | growth inhibition [4] 97%

Cc1cccc2[nH]c(-c3ccc(-c4ccc(CN5CCC(C(N)=O)CC5)cc4)s3)nc12
active: growth inhibition [1] 51% | growth inhibition [4] 97%
inactive: inhibition [2] 4% | inhibition [3] 8% | outcome [5] | outcome [6] | outcome [7] | outcome [8]

COCCCN=C(N)c1ccc(NC(=O)c2ccc(C(=O)Nc3ccc(C(N)=NCCCOC)cc3)cc2)cc1
active: growth inhibition [1] 99% | growth inhibition [4] 100%
inactive: inhibition [2] 33% | inhibition [3] -2% | outcome [5] | outcome [6] | outcome [7] | outcome [8]

CCN(CC)CCN(Cc1ccc(-c2ccc(C(F)(F)F)cc2)cc1)C(=O)Cn1cc(Cc2cnn(C)c2)c(=O)n2nc(-c3ccccc3)cc12
inactive: inhibition [2] 18% | inhibition [3] -2% | outcome [5] | outcome [6] | outcome [7] | outcome [8]
active: growth inhibition [1] 74% | growth inhibition [4] 100%

N#Cc1cccc(CN2CCCN(c3ccc(NC(=O)c4cccs4)cc3)CC2)c1
inactive: inhibition [2] -2% | inhibition [3] -2% | outcome [5] | outcome [6] | outcome [7] | outcome [8]
active: growth inhibition [1] 95% | growth inhibition [4] 96%

COc1ccc2ncc(F)c([C@@H](O)CN3CCC(NCc4ccc5c(c4)NCCS5)CC3)c2n1
active: growth inhibition [1] 69% | inhibition [2] 77% | growth inhibition [4] 99%
inactive: inhibition [3] -3% | outcome [5] | outcome [6] | outcome [7] | outcome [8]

Brc1ccsc1-c1nc(NCCC(c2ccccc2)c2ccccc2)no1
inactive: inhibition [2] 17% | inhibition [3] -5% | outcome [5] | outcome [6] | outcome [7] | outcome [8]
active: growth inhibition [1] 81% | growth inhibition [4] 94%

COc1ccc(-n2ncc(C(=O)N3CCC4(C3)C(=O)N(c3ccccc3)c3ccccc34)c2C)cc1 (configuration not stated)
inactive: inhibition [2] 45% | inhibition [3] 0% | outcome [5] | outcome [6] | outcome [7] | outcome [8]
active: growth inhibition [1] 91% | growth inhibition [4] 88%

O=C(NCc1ccccc1)NC1CCN(c2ccnc3cc(Cl)ccc23)C1 (configuration not stated)
active: growth inhibition [1] 99% | growth inhibition [4] 94%
inactive: inhibition [2] 13% | inhibition [3] -2% | outcome [5] | outcome [6] | outcome [7] | outcome [8]

C[C@@H]1CN(c2cnn(Cc3ccc(NC(=O)Nc4ccc(-c5ccccc5)cc4)cc3)c(=O)c2Cl)C[C@H](C)N1
active: inhibition [2] 82% | growth inhibition [4] 100%
inactive: growth inhibition [1] 46% | inhibition [3] -3% | outcome [5] | outcome [6] | outcome [7] | outcome [8]

N#Cc1cccc(NC(=O)Nc2ccc(-c3ccc(-c4nc5ccc(C(F)(F)F)cc5[nH]4)cc3)cc2)c1
active: growth inhibition [1] 100% | inhibition [2] 51% | growth inhibition [4] 102%
inactive: inhibition [3] -2% | outcome [5] | outcome [6] | outcome [7] | outcome [8]

COc1ccc(N2C(N)=NC(N)=NC2(C)C)cc1
inactive: growth inhibition [1] 29% | inhibition [2] 0% | inhibition [3] 4% | outcome [5] | outcome [6] | outcome [7] | outcome [8]
active: growth inhibition [4] 94%

FC(F)(F)c1cccc(Nc2nc3ccccc3nc2Nc2cccc(C(F)(F)F)c2)c1
inactive: inhibition [2] 45% | inhibition [3] 2% | outcome [5] | outcome [6] | outcome [7] | outcome [8]
active: growth inhibition [1] 100% | growth inhibition [4] 101%

COc1cc(CNCCCNc2nc3ncccc3[nH]2)c2[nH]cc(Br)c2c1
active: growth inhibition [4] 92%
inactive: growth inhibition [1] 3% | inhibition [2] 12% | inhibition [3] 8% | outcome [5] | outcome [6] | outcome [7] | outcome [8]

COc1ccccc1C1CCN(C2CCC(NC(=O)/C=C/c3ccc(C(F)(F)F)cc3F)CC2)CC1 (configuration not stated)
inactive: growth inhibition [1] 2% | inhibition [3] 2% | outcome [5] | outcome [6] | outcome [7] | outcome [8]
active: inhibition [2] 63% | growth inhibition [4] 95%

O=C(NCc1cccs1)[C@H](Cc1ccccc1)Nc1ccnc(NCCc2ccc(F)cc2)n1
inactive: inhibition [2] 1% | inhibition [3] -2% | outcome [5] | outcome [6] | outcome [7] | outcome [8]
active: growth inhibition [1] 52% | growth inhibition [4] 85%

CCC1CCc2cc(N)cc(-c3nc4c(c(C)nn4CC)c(=O)[nH]3)c2O1 (configuration not stated)
inactive: growth inhibition [1] 42% | inhibition [2] -3% | inhibition [3] -4% | outcome [5] | outcome [6] | outcome [7] | outcome [8]
active: growth inhibition [4] 86%
